Hits are enriched below; roughly 9.6% of the tested compounds scored in any of these assays.
Cav3 T inh: human Cav3.2 channel inhibition, primary screen | Cav3.2-expressing cells, Fluo-4 calcium fluorescence FDSS; stronger effect = lower value | B-score at 10 µM | 100,000 tested, 4% active | AID 449739;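 active means single-dose well whose peak fluorescence ratio is a statistical outlier from its plate by either plate-standardised score or position-corrected B-score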
DAT uptake mod: modulates human dopamine transporter uptake under cocaine; LLC-PK1 hDAT cells, [14C]-dopamine uptake with cocaine IC80; actives deviate in either direction; 110,000 tested, 1.3% active; AID 449768; B-score at 10 µM;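 active means Z score or B-score, a plate-position-corrected score, falls beyond the plate's 99.7% confidence bounds, in either direction; inactive means both scores lie inside the 99.7% bounds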;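 further: scored against the spread of the other compound wells on the same plate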
PLAP activator: activates human placental alkaline phosphatase | activation fold at 20 µM | 96,000 tested, 1.2% active | P05187 | purified PLAP enzyme, luminescent substrate read-out; stronger effect = higher value; in the data active means activation fold above about 2
Target sequence (P05187 whole entry, looked up): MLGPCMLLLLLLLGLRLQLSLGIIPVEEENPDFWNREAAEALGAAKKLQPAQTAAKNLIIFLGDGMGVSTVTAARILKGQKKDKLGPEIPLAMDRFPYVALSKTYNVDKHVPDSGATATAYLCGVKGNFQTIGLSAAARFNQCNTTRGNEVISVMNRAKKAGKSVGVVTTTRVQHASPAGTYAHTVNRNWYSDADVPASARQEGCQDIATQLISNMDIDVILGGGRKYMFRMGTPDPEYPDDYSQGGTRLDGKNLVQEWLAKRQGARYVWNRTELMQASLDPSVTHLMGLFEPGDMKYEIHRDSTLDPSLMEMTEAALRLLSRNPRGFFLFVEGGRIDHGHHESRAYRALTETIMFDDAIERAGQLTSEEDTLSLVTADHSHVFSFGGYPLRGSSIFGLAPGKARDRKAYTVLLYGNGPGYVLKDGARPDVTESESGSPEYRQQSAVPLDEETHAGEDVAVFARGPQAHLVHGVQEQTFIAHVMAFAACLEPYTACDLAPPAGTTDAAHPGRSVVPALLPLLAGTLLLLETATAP
PostGolgi ctrl: growth of the yeast control strain, post-Golgi counter-screen | efflux-deficient yeast background strain, growth absorbance A615, 16 h | inhibition, % at 10 µM | 98,000 tested, 5% active | AID 738
PostGolgi yeast: growth inhibition of a yeast mutant, post-Golgi transport screen. post-Golgi transport phenotypic cell assay. 98,000 tested, 0.9% active. inhibition, % at 10 µM;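 further: yeast cells grown in 1536-well plates; yeast grown about 18 h at 30C before absorbance read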
The depositor's hits bear a star; . = no result shown. Unless noted, no stated cut-off is given here; in the data, active means inhibition above about 30%; inactive means the rest.

SMILES	Cav3 T inh	DAT uptake mod	PLAP activator	PostGolgi ctrl	PostGolgi yeast
CC(C)(C)NC(=O)CSc1ncnc2c1nnn2Cc1ccccc1Cl	-0.809	1.07	1	21.5	0.0
O=C(NCc1cccc(Br)c1)C1CC(c2ccccc2[N+](=O)[O-])=NO1 (stereo not given)	-0.0333	1.73	.	.	.
O=C(Cc1ccc(NS(=O)(=O)c2ccc(F)cc2)cc1)NCc1ccccc1	-5.19*	0.0383	1.3	-0.6	-7.5
Cc1ccc(/C=C/C2=NN(Cc3ccccc3Cl)C(=O)CC2)cc1	0.111	-0.147	1.4	41.4*	-0.9
COc1ccccc1NC(=S)NC(=O)C(C)(C)C	-0.122	-0.108	1.1	0.8	1.9
Cc1ccc(S(=O)(=O)Nc2nc(C)c(NC(=O)Nc3ccc(Cl)cc3Cl)s2)cc1	-3.23	-1	1.3	41.2*	5.2
OC(CN1CCN(c2ccccc2)CC1)c1ccc2c(c1)CCN2 (stereo not given)	0.0898	0.0257	1.2	-7.4	5.0
Cc1ccc(N=c2ssnc2Cl)cc1	0.0362	0.705	1.1	-10.3	-5.9
COCCNC(=O)CSCc1nc(-c2ccc(SC)cc2)oc1C	-0.11	0.222	1.2	4.8	-8.0
CC(C)CC(c1nnnn1Cc1ccccc1)N1CCC(C(N)=O)CC1 (stereo not given)	0.588	0.00736	.	.	.
N#C/C(=C\c1ccc(Sc2nc3ccccc3[nH]2)o1)c1ccccc1	-3.03	-0.905	1.5	54.1*	-9.3
Cc1ccc(S(=O)(=O)/C(C#N)=C/c2c(N3CCC(C(N)=O)CC3)nc3ccccn3c2=O)cc1	2.55	2.45	1.8	14.7	3.2
CCOC(=O)c1sc2ncn(C(C)C(=O)OCC)c(=O)c2c1C (stereo not given)	-0.315	-0.283	1.7	2.9	-0.1
O=C(c1cccc(Br)c1)c1cn(-c2ccccc2)nc1C(=O)c1ccccc1	.	.	1	8.2	-4.3
CCCCNc1c(C(=O)OCC)c(C)nc2c1cnn2CC	.	-0.951	.	.	.
CCNc1oc(COc2cccc(C)c2)nc1C#N	-0.207	1.1	0.9	9.1	8.5
Cc1ccc(N2CCN(C(=O)c3ccccc3NC(=O)/C=C\C(=O)O)CC2)cc1	0.142	-0.336	1.2	5.7	-6.9
O=S(=O)(Nc1nc2ccc(S(=O)(=O)N3CCCC3)cc2s1)c1ccc(F)cc1	-2.95	-2.13	1.4	8.7	-7.7
COc1cccc(Nc2nc3ccccc3n3cnnc23)c1	-1.4	-1.04	1.6	33.3*	-7.4
C=CCn1c(SCC(=O)N2CCOCC2)nc(O)c(Cc2ccccc2)c1=O	-0.754	-0.425	1.2	11.3	-5.3
O=C(COc1ccccc1)N1CCN(c2ncnc3c2cnn3-c2ccccc2)CC1	0.467	3.29	1.6	6.6	9.3
COCCNC(=O)c1ccc2c(c1)NC(=O)CS2	-0.165	-1.06	1.1	0.4	0.5
CCOC(=O)Cc1csc(SCc2nc3ccccc3c(=O)[nH]2)n1	-0.416	0.624	1.4	9.4	3.5
CC(Oc1ccc(Cl)cc1)c1ccnn1S(=O)(=O)c1ccc(Cl)cc1 (stereo not given)	-2.13	0.583	0.8	9.8	21.7
COC(=O)c1cc2c(C)c(C)c3ccccn3c-2c1C(=O)OC	0.097	-9.15*	0.8	24.5	26.7
SMILES	Cav3 T inh	DAT uptake mod	PLAP activator	PostGolgi ctrl	PostGolgi yeast
Cc1cccc(N(CC(=O)NCc2ccc3c(c2)OCO3)C(=O)CCC(=O)Nc2ccccn2)c1	.	0.131	1.6	-1.1	1.2
COc1ccc(CSc2nnc(Cc3sc(-c4ccccc4)nc3-c3ccccc3)o2)cc1	-5.22*	0.185	0.9	11.9	-0.6
CC(=O)Nc1ccc(S(=O)(=O)N(Cc2ccco2)CC2CCCO2)cc1 (stereo not given)	.	.	1.4	4.8	3.3
CC(=O)N(Cc1ccco1)C1(C(=O)NC2CCCCC2)CCCCC1	-0.203	-1.14	1.1	-7.0	-1.8
COc1ccc(-c2csc(N3C(=N)SCC3=O)n2)cc1	0.0607	1.85*	1.5	2.0	22.0
CCC(=O)N(CCC(c1ccco1)c1ccccc1OC)Cc1cccs1 (stereo not given)	-5.78*	-0.773	1.7	27.6	6.1
Cc1cc(C(=O)OCC(=O)NCc2ccco2)c(C)n1-c1ccc(F)cc1	-4.36*	1.65	1.1	18.0	-3.6
COc1cccc(N(CC(=O)NCCSc2ccc(Cl)cc2)S(C)(=O)=O)c1	-5.54*	-0.832	1.1	13.1	1.0
CC(NC(=O)CN1CCC(C(N)=O)CC1)c1ccccc1 (stereo not given)	.	-8.07*	1	5.5	-2.7
